# Test results from PubChem BioAssay (NCATS).
# Inconclusive results are not listed. The source made the active and inactive calls. The call rests on the fitted dose curve; in most records, active means well fitted cell-killing curve with a large enough effect; inconclusive means small, poorly fitted or top-dose-only effect, or effect the other way; inactive means no such curve, though single readings can be large or run the other way.
# Test: Quantitative High-Throughput drug screen in 47 multiple myeloma cell lines against the NCATS MIPE library collection: KMS26_JCRB cell viability assay (AID 1918975); further: nearly all actives have a fitted effect of over 45% in size
# Details: KMS26 myeloma cells viability, CellTiter-Glo ATP, 48 h; series mostly up to 45.8 µM
# Text: PI: Beverly A. Mock Ph.D.
# Laboratory of Cancer Biology and Genetics,
# Center for Cancer Research, National Cancer Institute,
# National Institute of Health, Bethesda, Maryland
# Drug resistance and disease progression are common in multiple myeloma (MM) patients, underscoring the need for new therapeutic combinations. […] We hypothesized that effective combinations would reduce MYC expression and enhance p16 activity. […] These preclinical data identify potentially useful drug combinations for evaluation in drug-resistant MM and reveal potential mechanisms of combined drug sensitivity.
# Described herein is the primary MIPE qHTS used to cherrypick compounds. Validated compounds were then further tested for potential synergistic activiy.
# [1] Peat TJ, Gaikwad SM, Dubois W, Gyabaah-Kessie N, Zhang S, Gorjifard S, Phyo Z, Andres M, Hughitt VK, Simpson RM, Miller MA, Girvin AT, Taylor A, Williams D, D'Antonio N, Zhang Y, Rajagopalan A, Flietner E, Wilson K, Zhang X, Shinn P, Klumpp-Thomas C, McKnight C, Itkin Z, Chen L, Kazandijian D, Zhang J, Michalowski AM, Simmons JK, Keats J, Thomas CJ, Mock BA. Drug combinations identified by high-throughput screening promote cell cycle transition and upregulate Smad pathways in myeloma. Cancer Lett. 2023 Aug 1;568:216284. doi: 10.1016/j.canlet.2023.216284. Epub 2023 Jun 24. PMID: 37356470; PMCID: PMC10408729.
# SEQUENCE No. (e.g., 1, 2, 3, etc.); […] (e.g., Cells, Incubation, Reagent, etc.); VALUE and DESCRIPTION.
# 1; Cells; 5 uL; white, solid bottom 1536-well Greiner assay plate.
# 2; Compounds; 23 nL; Kalypsis pin tool (Wako USA) equipped with a 1536-well pin head to transfer to the assay plates.
# 3; Incubation; 48 hours; 37C incubation.
# 4; Reagent;5uL; CellTiter Glo (Promega).
# 5; Detector; 425V; Luminescence; Viewlux PerkinElmer.
# NOTES (numbers refer to Sequence numbers above)
# 1. The cell-based screening methods employed in this study were like those previously published. Briefly, the corresponding myeloma cell lines were screened in 1,536-well plates with 500 cells, 5-uL per well for inhibition of cell viability (assessed by measuring ATP levels with CellTiterGlo).
# 2. NCATS MIPE 4.0 library of approved and investigational drugs were added using the Kalypsis pin tool. Wells treated with DMSO only for 100% viability and media only wells for 0% viability were used as controls.
# 3. The assay plates were covered and incubated for 48 hours in a 37C, 5% CO2 incubator with controlled humidity.
# 4. After 48 hours, CellTilter-GloTM luminescent substrate mix (Promega) reagent was added to the assay plate and plates we incubated for 5 min at room temperature.
# 5. Signal was measured as median relative luminescence units on a ViewLux (PerkinElmer) multiplate reader.
# [1] Heske CM, Davis MI, Baumgart JT, Wilson K, Gormally MV, Chen L, Zhang X, Ceribelli M, Duveau DY, Guha R, Ferrer M, Arnaldez FI, Ji J, Tran HL, Zhang Y, Mendoza A, Helman LJ, Thomas CJ. Matrix Screen Identifies Synergistic Combination of PARP Inhibitors and Nicotinamide Phosphoribosyltransferase (NAMPT) Inhibitors in Ewing Sarcoma. Clin Cancer Res. 2017 Dec 1;23(23):7301-7311. doi: 10.1158/1078-0432.CCR-17-1121. Epub 2017 Sep 12. PMID: 28899971; PMCID: PMC6636827.
# Potency means the concentration at half of the fitted maximal effect.
row,SMILES,Potency
1,CCCCOc1c(C(=O)c2c(F)cc(C)cc2F)cnc2n[nH]cc12,3720 nM (active)
2,COc1cc2c(Oc3ccc4[nH]c(C)cc4c3F)ncnc2cc1OCCCN1CCCC1,29600 nM (active)
3,NC(=O)Nc1cc(-c2cccc(F)c2)sc1C(=O)N[C@H]1CCCNC1,11800 nM (active)
4,C=CC(=O)Nc1cccc(Oc2nc(Nc3ccc(N4CCN(C)CC4)cc3OC)ncc2Cl)c1,26400 nM (active)
5,CC(C)C[C@H](NC(=O)CNC(=O)c1cc(Cl)ccc1Cl)B(O)O,118 nM (active)
6,O=C(O)Cn1nnc(-c2cc(N3CCC(Oc4cc(F)ccc4Br)CC3)no2)n1,inactive
7,C[C@@H](Oc1cc(-c2cnn(C3CCNCC3)c2)cnc1N)c1c(Cl)ccc(F)c1Cl,14800 nM (active)
8,CC1(C)CCC(c2ccc(Cl)cc2)=C(CN2CCN(c3ccc(C(=O)NS(=O)(=O)c4ccc(N[C@H](CCN5CCOCC5)CSc5ccccc5)c(S(=O)(=O)C(F)(F)F)c4)cc3)CC2)C1,105 nM (active)
9,CN1CCN(c2ccc3nc(-c4c(N)c5c(F)cccc5[nH]c4=O)[nH]c3c2)CC1,29600 nM (active)
10,CCC[C@H](NC(=O)C(C#N)=Cc1cccc(Br)n1)c1ccccc1,1480 nM (active)
11,COc1cc(C)c(Sc2cnc(NC(=O)c3ccc(CNC(C)C(C)C)cc3)s2)cc1C(=O)N1CCN(C(C)=O)CC1 (stereo not given),14800 nM (active)
12,C[C@@H]1COC(Nc2ccc3ncnc(Nc4ccc(OCc5nccs5)c(Cl)c4)c3c2)=N1,20900 nM (active)
13,CN(C)CC=CC(=O)Nc1cc2c(Nc3ccc(F)c(Cl)c3)ncnc2cc1O[C@H]1CCOC1,6620 nM (active)
14,Cc1cc(N2CCOCC2)cc2[nH]c(-c3c(NC[C@@H](O)c4cccc(Cl)c4)cc[nH]c3=O)nc12,526 nM (active)
15,O=c1[nH]nc(Sc2ncc([N+](=O)[O-])s2)n1-c1ccc2c(c1)OCCO2,1480 nM (active)
16,NC1(Cc2ccc(Cl)cc2)CCN(c2ncnc3[nH]ccc23)CC1,6620 nM (active)
17,Nc1ccc(C(=O)c2cc3c(ccc4ccccc43)[nH]2)cc1,16600 nM (active)
18,CC1(C)CC(=O)c2c(C(F)(F)F)nn(-c3ccc(C(N)=O)c(NC4CCC(OC(=O)CN)CC4)c3)c2C1 (stereo not given),187 nM (active)
19,O=C(Nc1ncc(-c2cc(C(F)F)nn2-c2c(Cl)cccc2Cl)s1)C1CC1,2640 nM (active)
20,COc1ccc(F)c(F)c1C(=O)c1cnc(NC2CCN(S(C)(=O)=O)CC2)nc1N,2640 nM (active)

row,SMILES,Potency
1,Clc1ccc2ncc(-c3cccc(NC4CNC4)n3)n2c1,23500 nM (active)
2,COCCOc1ccc2c(c1)ncn2-c1ccc2cccc(N3CCC(N)CC3)c2n1,13200 nM (active)
3,COC(=O)C1=C(C)NC(C)=C(C(=O)OCCN2CCN(C(c3ccccc3)c3ccccc3)CC2)C1c1cccc([N+](=O)[O-])c1 (stereo not given),inactive
4,Cc1ccc(NC(=O)C2(c3ccc4c(c3)OC(F)(F)O4)CC2)nc1-c1cccc(C(=O)O)c1,59 nM (active)
5,Cc1cc(Nc2ncnc3ccc(-c4ccc(CNCCS(C)(=O)=O)o4)cc23)ccc1Oc1ccn2ncnc2c1,26400 nM (active)
6,CCC(=C(c1ccccc1)c1ccc(OCCN(C)C)cc1)c1ccccc1,20900 nM (active)
7,COC(=O)[C@]12CCC(C)(C)C[C@@H]1[C@@H]1C(=O)C=C3[C@@]4(C)C=C(C#N)C(=O)C(C)(C)[C@@H]4CC[C@@]3(C)[C@]1(C)CC2,209 nM (active)
8,CC(C)c1nn(-c2c(Cl)cccc2Cl)c2nc(Cc3ccc(OCCO)cc3)[nH]c(=O)c12,148 nM (active)
9,CCN1CCN(CC(=O)Nc2ccc(-c3cccc4c(=O)cc(N5CCOCC5)oc34)c3sc4ccccc4c23)CC1,1320 nM (active)
10,COc1cc(OC2CCN(C)CC2)ccc1Nc1ncc2c(n1)n(C1CCCC1)c(=O)n2C,13200 nM (active)
11,CNC(=O)c1ccc(N2C(=S)N(c3cnc(C#N)c(C(F)(F)F)c3)C(=O)C23CCC3)cc1F,1480 nM (active)
12,CC(C)=CCCC(C)=CCCC(C)=CCSc1ccccc1C(=O)O,4180 nM (active)
13,Cc1nc2cnc3ccc(C#Cc4cccnc4)cc3c2n1-c1ccc(C(C)(C)C#N)cc1,1320 nM (active)
14,COc1cc2c(NC3CCN(C(C)C)CC3)nc(C3CCCCC3)nc2cc1OCCCN1CCCC1,6620 nM (active)
15,C1Cc2[nH]nc(-c3nn[nH]n3)c2C1,inactive
16,Cc1nc(Nc2n[nH]c3c2CN(C(=O)N[C@H](CN(C)C)c2ccccc2)C3(C)C)c2sccc2n1,2960 nM (active)
17,COc1cccc2nc(-c3cccs3)nc(NN3C(=O)C=C(C)C3=O)c12,2960 nM (active)
18,CCCCc1nc2cc(C=CC(=O)NO)ccc2n1CCN(CC)CC,526 nM (active)
19,Nc1cc(C(F)(F)F)c(-c2cc(N3CCOCC3)nc(N3CCOCC3)n2)cn1,2090 nM (active)
20,CNC(=O)c1ccccc1Nc1nc(Nc2ccc(N3CCOCC3)cc2OC)ncc1Cl,418 nM (active)
